The source of these data is PubChem BioAssay (NCATS).

Values joined by “and” are separate entries in the source; they are usually repeats but may differ in a detail not shown here. Identical values can stand only once. Results filed as inconclusive are left out. Active and inactive are the calls of the source. Unless noted, the call rests on the fitted dose curve; in most records, active means well fitted curve in the direction sought with a large enough effect; inconclusive means small, poorly fitted or top-dose-only effect, or another doubt; inactive means no such curve, though single readings can be large; an effect the other way counts as inactive or inconclusive.

Test [1] in a line: Cell Viability - Jurkat (AID 426;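 active means dose-dependent loss of cell ATP signal giving a full or clear fitted curve, ranked by lower potency value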;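 further: potency means the concentration at half of the fitted maximal effect; cells exposed to compound for 40 hours at 37 °C before ATP read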). Particulars: qHTS. The method, boiled down:
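Cytotoxicity was scored as loss of cellular ATP, measured by luciferase-based luminescence, in Jurkat clone E6-1 cells after 40 h compound treatment; tamoxifen and doxorubicin served as positive controls.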

The nature of test [2]: Cell Viability - Hek293 (AID 427;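 active means compounds whose dose-response curve shows a full or clear partial loss of cell viability, called from curve shape rather than a numeric limit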;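 further: potency means the concentration at half of the fitted maximal effect; cells exposed to compound for 40 hours at 37 °C before reading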). To be noted: qHTS. The method, boiled down:
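Luminescent ATP read-out (CellTiter-Glo, 20 min RT) after 40 hr compound exposure at 37 °C in complete medium. Signal normalized to DMSO (basal) and 100 uM tamoxifen (100% inhibition); concentration-response fitted with the standard Hill equation to give AC50.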
Background: Quantitative high-throughput screening tests each substance at several concentrations.

Test [3] is described as follows: Cell Viability - SH-SY5Y (AID 544).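 Further: cells exposed to compound for 40 hours; 0% = DMSO alone and -100% = 100 µM tamoxifen; nearly all actives have a fitted effect of over 55% in size.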 To be noted: SH-SY5Y neuroblastoma cell viability; viability change, negative = cytotoxic: at 92.2 µM (top of the series). The method, boiled down:
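Quantitative HTS in SH-SY5Y neuroblastoma cells, 40 hr treatment at 37 °C, ATP content by luciferase luminescence; AC50 from Hill fits.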

Test [4] is described as follows: Cell Viability - Mesenchymal (AID 546).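 Further: cells exposed to compound for 40 hours before reading; 0% = DMSO only and -100% = 100 µM tamoxifen.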 To be noted: mesenchymal cells viability, qHTS; series mostly up to 91.7 µM. Put shortly:
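CellTiter-Glo luminescence (intracellular ATP, 20 min room temperature) after 40 hr compound exposure at 37 °C of 1000 glomerulus-derived human kidney mesenchymal cells/well; AC50 values obtained by fitting qHTS concentration-response data to the Hill equation.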

For test [5], the target named is Cytochrome P450 3A4 (Homo sapiens) (UniProt P08684). Kind of test: qHTS Assay for Inhibitors and Substrates of Cytochrome P450 3A4 (AID 884). Further: on the % scale 0 is the no-effect control and ±100 the full control effect; nearly all actives have a fitted effect of over 50% in size. To be noted: recombinant CYP3A4, Luciferin-PPXE luminescence; series mostly up to 57.1 µM. Put shortly: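 Luminescent readout of luciferin produced by CYP3A4 (20 nM) dealkylation of Luciferin-PPXE, 25 uM (its KM). NADPH-driven reaction ran 60 min at RT after 10 min compound preincubation; data scaled to 57 uM ketoconazole as 100% inhibition.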
Cytochrome P450 3A4 (Homo sapiens), sequence (P08684 whole entry, looked up): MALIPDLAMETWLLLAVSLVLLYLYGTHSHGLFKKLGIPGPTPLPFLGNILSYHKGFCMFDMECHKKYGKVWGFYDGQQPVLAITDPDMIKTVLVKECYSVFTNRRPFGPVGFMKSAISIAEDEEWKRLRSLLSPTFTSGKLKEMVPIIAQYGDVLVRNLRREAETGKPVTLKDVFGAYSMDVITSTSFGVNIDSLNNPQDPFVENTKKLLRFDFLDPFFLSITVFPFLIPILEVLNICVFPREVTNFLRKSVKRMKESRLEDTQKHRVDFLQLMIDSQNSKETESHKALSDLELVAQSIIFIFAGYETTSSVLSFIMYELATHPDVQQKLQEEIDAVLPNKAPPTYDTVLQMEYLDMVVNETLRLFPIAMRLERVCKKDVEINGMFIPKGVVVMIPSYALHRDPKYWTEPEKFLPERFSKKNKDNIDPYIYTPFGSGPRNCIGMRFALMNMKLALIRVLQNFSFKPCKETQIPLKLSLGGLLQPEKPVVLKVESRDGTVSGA

The nature of test [6]: MultiTox-Fluor Cytotoxicity Assay - LYMP1-002 - Dead Cells (AID 960).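 Further: 0% = DMSO and 100% = tetraoctylammonium bromide; nearly all actives have a fitted effect of over 60% in size.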 To be noted: LYMP1-002 lymphoblastoid cells, dead-cell protease fluorescence; series mostly up to 46.1 µM. Put shortly:
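Concentration-dependent increases in membrane-leaked protease activity are quantified in LYMP1-002 cells after 16 hr treatment; values are normalized against DMSO and tetraoctylammonium bromide (15 uM) controls and AC50 derived by Hill modeling.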

Test [7] is described as follows: Cell Viability - LYMP2-005 (AID 967).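 Further: plate controls were DMSO only for no effect and 92 µM tetraoctylammonium bromide control for full effect.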 Particulars: LYMP2-005 lymphoblastoid cell viability; series mostly up to 92.2 µM. The method, boiled down:
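Human lymphoblastoid LYMP2-005 cells, 2,500 per well in complete medium, rested 5 h at 37C then compound-treated 24 h at 37C. Intracellular ATP read by CellTiter-Glo luminescence after 30 min at room temperature; AC50 from Hill-equation fits of concentration-response data.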

Test [8] is described as follows: Cell Viability - LYMP2-019 (AID 973). Further: nearly all actives have a fitted effect of over 55% in size. Further: potency means the concentration at half of the fitted maximal effect. To be noted: LYMP2-019 lymphoblastoid cell line viability; series mostly up to 92.2 µM. The method, boiled down:
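AC50 values come from Hill-equation modelling of qHTS concentration-response curves, where viability is measured as luciferase-based ATP luminescence in the lymphoblastoid line after 24 hr compound exposure in complete culture medium.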

Test [9] is described as follows: Cell Viability - LYMP2-010 (AID 981).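 Further: cells exposed to compound for 24 hours at 37 °C; nearly all actives have a fitted effect of over 55% in size.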 Further: potency means the concentration at half of the fitted maximal effect. Particulars: LYMP2-010 lymphoblastoid cell viability, qHTS; series mostly up to 92.2 µM. The method, boiled down:
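This 24 hr viability screen uses LYMP2-010 lymphoblastoid cells, quantifies ATP via luciferase luminescence, and derives AC50 from Hill fits of qHTS concentration-response data.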

A short description of test [10]: Cell Viability - LYMP2-024 (AID 988). Further: nearly all actives have a fitted effect of over 60% in size. Further: potency means the concentration at half of the fitted maximal effect. To be noted: LYMP2-024 lymphoblastoid cell viability; series mostly up to 92.2 µM. Put shortly: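 Cells at 2500 per well received compound for 24 hr after a 5 hr settling period. Viability was scored by CellTiter-Glo luminescence, with AC50 from Hill fits.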
Test [11] in a line: Cell Viability - LYMP2-026 (AID 989). Further: on the % scale 0 is the no-effect control and ±100 the full control effect; nearly all actives have a fitted effect of over 50% in size. To be noted: LYMP2-026 lymphoblastoid cell viability, qHTS; series mostly up to 92.2 µM. The method, boiled down: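 Acute toxicity screen in complete culture medium, with 24 hr compound exposure at 37 C. Viability read as cellular ATP via luciferase reaction, with tetraoctylammonium bromide (6.4pM to 92 uM) as positive control.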
Test [12] can be described thus: Cell Viability - LYMP1-002 - Assay at 40 hr (AID 994).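 Further: 0% = DMSO only and full inhibition = 92 µM tetraoctylammonium bromide; nearly all actives have a fitted effect of over 60% in size.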 To be noted: LYMP1-002 lymphoblastoid cell viability; series mostly up to 92.2 µM. Put shortly:
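Concentration-dependent ATP loss after 40 hr treatment at 37 C defined toxicity; AC50 values were obtained by fitting the standard Hill equation.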

In test [13] the target is Peroxisome proliferator-activated receptor gamma (Homo sapiens) (UniProt P37231). Briefly: qHTS assay for small molecule agonists of peroxisome proliferator-activated receptor gamma signaling (AID 588536; active means well fitted curve in the direction sought with a large enough effect in the signal ratio, with a control signal flat, not every such curve was filed as active; the % refers to the signal ratio;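 further: 0% = DMSO basal wells and 100% = rosiglitazone at 2 µM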). To be noted: HEK293 PPARg-UAS-bla, beta-lactamase ratio, 16 h, percent of rosiglitazone response, DMSO as zero; series mostly up to 76.7 µM. Put shortly:
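Compound treatment: 16 h, 37 C, HEK293 GeneBLAzer cells. Detection: CCF4, 2 h RT. Values: Hill-fit EC50, efficacy as % of 2 uM rosiglitazone.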

A short description of test [14]: qHTS assay for small molecule agonists of retinoid X receptor alpha signaling (AID 588544; calls by dose curve). To be noted: HEK293T RXRa-UAS-bla, beta-lactamase reporter, 18 h; 530 nm emission.
Test [15] concerns the target Retinoic acid receptor RXR-alpha (Homo sapiens) (UniProt P19793). The description is as above. To be noted: HEK293T RXRa-UAS-bla, beta-lactamase reporter, 18 h; series mostly up to 76.7 µM.
In test [16] the target is Thyroid hormone receptor beta (Homo sapiens) (UniProt P10828). Briefly: qHTS assay for small molecule agonists of thyroid hormone receptor beta signaling (AID 588545; calls by dose curve). To be noted: TR-UAS-bla GripTite HEK 293, beta-lactamase ratio, agonist mode, 18 h; series mostly up to 76.7 µM. Put shortly: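 In this cell-based screen, titrated compounds act on HEK 293 cells held in medium with 2% charcoal/dextran FBS, NEAA and pyruvate for 18 hrs at 37 C. Responses are expressed relative to T3 (10 nM) as 100% and basal DMSO as 0%.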
Thyroid hormone receptor beta (Homo sapiens), sequence (P10828 whole entry, looked up): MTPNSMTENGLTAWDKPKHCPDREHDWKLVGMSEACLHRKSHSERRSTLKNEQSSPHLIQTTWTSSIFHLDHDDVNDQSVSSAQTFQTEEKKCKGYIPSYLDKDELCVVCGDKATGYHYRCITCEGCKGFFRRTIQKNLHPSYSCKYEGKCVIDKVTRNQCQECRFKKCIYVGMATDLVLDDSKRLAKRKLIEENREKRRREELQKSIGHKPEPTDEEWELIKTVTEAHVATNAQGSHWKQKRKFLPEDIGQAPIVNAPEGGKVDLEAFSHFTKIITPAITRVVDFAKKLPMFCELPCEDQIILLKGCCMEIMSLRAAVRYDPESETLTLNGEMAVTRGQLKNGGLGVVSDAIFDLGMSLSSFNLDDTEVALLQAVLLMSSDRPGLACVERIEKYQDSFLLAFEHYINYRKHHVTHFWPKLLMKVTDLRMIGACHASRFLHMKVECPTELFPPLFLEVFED

A short description of test [17]: qHTS assay for small molecule antagonists of retinoid X receptor alpha signaling (AID 588546).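 Further: cells stimulated with 9-cis-retinoic acid as agonist; on the % scale 0 is the no-effect control and ±100 the full control effect.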 To be noted: HEK293T RXRa-UAS-bla, beta-lactamase ratio, antagonist mode; measured here: W530 green channel, cytotoxicity proxy. Put shortly: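 Beta-lactamase reporter inhibition, read as CCF4 fluorescence ratio (ex 405, em 460/530 nm) after 2 h at RT. HEK293T UAS-bla cells, 2500/well, were stimulated with 9-cis-RA at 500 or 100 nM final alongside test compound for 18 h at 37 C.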

Test [18] deals with Tumor necrosis factor (Homo sapiens) (UniProt P01375). Briefly: qHTS assay to identify small molecules that stimulate Tumor Necrosis Factor-alpha (TNF-alpha) secretion (AID 651757; active means well fitted curve in the direction sought with a large enough effect in the signal ratio; the % refers to the signal ratio; further: 0% is about no effect). Particulars: Human cells, HTRF 665/615 ratio; series mostly up to 92.2 µM. The method, boiled down: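 Using 3000 THP-1 cells per well, compounds and controls were applied for 17 hrs at 37 C. Detection followed with two labeled anti-TNF-alpha antibodies (cryptate donor, XL665 acceptor) for 3 hr at room temperature, measured by TR-FRET.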
Tumor necrosis factor (Homo sapiens), sequence (P01375 whole entry, looked up): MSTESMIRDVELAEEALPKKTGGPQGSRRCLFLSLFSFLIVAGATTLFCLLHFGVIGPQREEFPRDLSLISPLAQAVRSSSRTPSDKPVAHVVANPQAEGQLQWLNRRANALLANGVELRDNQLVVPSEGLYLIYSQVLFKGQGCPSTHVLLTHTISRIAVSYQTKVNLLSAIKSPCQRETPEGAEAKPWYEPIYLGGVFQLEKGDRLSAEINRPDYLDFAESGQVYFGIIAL

Test [19] is described as follows: qHTS assay for small molecule antagonists of the retinoid-related orphan receptor gamma (ROR-gamma) signaling pathway - cell viability counter screen (AID 720652; active means well fitted curve in the direction sought with a large enough effect in the repeat runs; an effect the other way counts as inactive or inconclusive;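 further: CHO reporter cells with doxycycline-induced ROR-gamma expression; compound exposure lasted 16 hr before ATP read; on the % scale 0 is the no-effect control and ±100 the full control effect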). Particulars: RORgamma reporter cell line viability counter screen; series mostly up to 92.2 µM. Put shortly:
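ATP-based viability readout in the ROR-gamma reporter CHO cells after 16 hr compound exposure under doxycycline induction.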

Test [20] has as its target Nuclear receptor subfamily 1 group I member 2 (Rattus norvegicus) (UniProt Q9R1A7). Briefly: qHTS assay for small molecule activators of the rat pregnane X receptor (rPXR) signaling pathway (AID 651751; call rule not given here; further: 0% is about no effect). To be noted: rPXR reporter cells, luciferase (One-Glo), 24 h.

Retinoic acid receptor RXR-alpha (Homo sapiens), sequence (P19793 whole entry, looked up): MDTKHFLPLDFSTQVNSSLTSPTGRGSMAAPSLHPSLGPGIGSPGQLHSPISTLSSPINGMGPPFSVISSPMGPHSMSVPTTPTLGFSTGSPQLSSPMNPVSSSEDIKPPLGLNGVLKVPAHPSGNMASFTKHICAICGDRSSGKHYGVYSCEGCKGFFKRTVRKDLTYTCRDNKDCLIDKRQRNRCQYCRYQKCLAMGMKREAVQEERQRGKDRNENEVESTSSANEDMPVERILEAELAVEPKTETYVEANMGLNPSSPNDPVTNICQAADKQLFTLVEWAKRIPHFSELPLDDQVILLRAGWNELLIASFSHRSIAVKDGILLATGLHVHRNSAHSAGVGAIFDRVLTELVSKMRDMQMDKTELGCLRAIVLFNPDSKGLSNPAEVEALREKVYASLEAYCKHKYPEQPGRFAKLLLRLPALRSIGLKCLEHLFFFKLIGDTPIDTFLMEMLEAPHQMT
Peroxisome proliferator-activated receptor gamma (Homo sapiens), sequence (P37231 whole entry, looked up): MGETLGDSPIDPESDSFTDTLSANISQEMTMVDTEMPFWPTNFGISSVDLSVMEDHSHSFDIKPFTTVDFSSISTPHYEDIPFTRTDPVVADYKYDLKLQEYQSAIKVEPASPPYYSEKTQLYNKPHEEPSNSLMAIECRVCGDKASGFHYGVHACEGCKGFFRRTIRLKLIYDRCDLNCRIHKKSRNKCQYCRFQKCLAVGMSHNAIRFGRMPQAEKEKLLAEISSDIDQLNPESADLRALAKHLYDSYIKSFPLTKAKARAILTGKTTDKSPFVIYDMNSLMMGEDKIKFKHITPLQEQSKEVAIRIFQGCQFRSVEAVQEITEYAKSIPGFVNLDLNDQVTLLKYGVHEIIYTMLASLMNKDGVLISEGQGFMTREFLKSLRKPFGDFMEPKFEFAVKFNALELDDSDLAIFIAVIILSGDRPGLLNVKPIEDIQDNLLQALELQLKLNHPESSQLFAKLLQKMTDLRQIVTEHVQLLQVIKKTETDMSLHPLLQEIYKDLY
Nuclear receptor subfamily 1 group I member 2 (Rattus norvegicus), sequence (Q9R1A7 whole entry, looked up): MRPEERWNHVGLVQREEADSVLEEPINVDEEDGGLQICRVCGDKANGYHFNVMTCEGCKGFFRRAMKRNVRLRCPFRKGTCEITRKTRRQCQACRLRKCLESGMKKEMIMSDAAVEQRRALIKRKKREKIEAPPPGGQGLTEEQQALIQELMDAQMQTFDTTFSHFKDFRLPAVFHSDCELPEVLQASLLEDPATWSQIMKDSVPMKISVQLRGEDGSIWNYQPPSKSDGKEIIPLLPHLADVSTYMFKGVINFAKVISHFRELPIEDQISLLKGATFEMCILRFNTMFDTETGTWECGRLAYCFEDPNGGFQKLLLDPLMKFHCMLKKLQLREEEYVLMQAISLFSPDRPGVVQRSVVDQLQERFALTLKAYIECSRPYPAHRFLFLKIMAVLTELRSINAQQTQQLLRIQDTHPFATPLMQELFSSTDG

As for `O=Cc1ccc2c(c1)OCO2`, the Potency in [1] and in test [2] was > 92 µM (inactive) each time. Further, the Potency entry in [3], in test [4], in test [5], in test [6], in test [7] and in test [8] was “inactive” throughout. Also, the Potency result in test [9], in test [10], in test [11], in test [12], in test [16] and in test [19] was “inactive” throughout. Further, the result in [13], in test [15] and in test [18] was inactive. Further, the max response in [14] is 19.3%; in test [17] it was -8.14%; in test [20] it was 2.27% (inactive).
`CN(C)c1ccc(N)cc1`: the Potency in test [1] is 72.8 µM (active); in test [8], 50.1 µM (active); in test [9] it was 50.1 µM (active); in [10], 50.1 µM (active). For the same molecule, the viability change, negative = cytotoxic in test [3] was -91.2% (active). The Potency entry in [4], in test [6] and in test [16] was “inactive” each time. The outcome in test [13] and in test [15] was inactive. Also, the max response in test [14] is -18.3%; in test [17], -13%.
Take `S=C1NCCN1`: the Potency in [1] and in test [2] was > 92 µM (inactive) throughout. Also, the Potency entry in test [3], in test [4], in test [5], in test [6], in [7] and in test [8] was “inactive” throughout. Further, the Potency entry in test [9], in test [10], in test [11], in test [12], in [16] and in test [19] was “inactive” throughout. The result in test [13], in [15] and in test [18] was inactive. Further, the max response in [14] was -9.74% and -4.86%; in test [17], -7.1% and 12.2%; in test [20], 6.01% (inactive) and -10.7% (inactive).
As to `O=C(O)C(Cl)(Cl)Br`, the Potency in test [1] and in test [2] was > 92 µM (inactive) in each case. Besides, the Potency result in test [3], in test [4], in test [5], in test [6], in test [7] and in [8] was “inactive” throughout. The Potency result in [9], in test [10], in [11], in [12], in [16] and in test [19] was “inactive” each time. Further, the outcome in [13], in test [15] and in [18] was inactive. For the same molecule, the max response was -15.6% in test [14], 1.14% in test [17] and 3.3% (inactive) in test [20].
In the case of `C=COC(C)=O`, the Potency in test [1] and in [2] was > 92 µM (inactive) throughout. Moreover, the Potency result in test [3], in test [4], in [5], in test [6], in test [7] and in test [8] was “inactive” each time. Also, the Potency entry in [9], in [10], in test [11], in test [12], in [16] and in [19] was “inactive” each time. For the same molecule, the max response in test [14] is -12.6%; in [17], -12.3%; in [20], 2.31% (inactive). The result in test [15] and in test [18] was inactive.
On to `Oc1ccc(Cl)c(Cl)c1`, for which the Potency in [1] and in [2] was > 92 µM (inactive) throughout. In addition, the Potency result in test [3], in test [4], in test [5], in [6], in test [7] and in test [8] was “inactive” each time. Further, the Potency entry in test [9], in [10], in test [11], in test [12] and in [19] was “inactive” each time. The result in test [13], in test [15] and in test [18] was inactive. For the same molecule, the results for the max response in test [14], in test [17] and in test [20] were -8.76%, -0.477% and -0.245% (inactive), respectively.
Regarding `Cl/C=C/CCl`, the Potency in test [1] and in test [2] was > 92 µM (inactive) in each case. Moreover, the Potency entry in [3], in test [4], in [5], in [6], in [7] and in test [8] was “inactive” each time. The Potency entry in [9], in [10], in test [11], in test [12], in test [16] and in test [19] was “inactive” throughout. For the same molecule, the result in test [13], in test [15] and in test [18] was inactive. Moreover, the max response was -6.27% in [14], 3.06% in [17] and -4.52% (inactive) in test [20].
